Several values for one entry are separate records, joined by “and”; a condition that tells them apart may be missing. Equal values may be shown once. Results filed as inconclusive are left out. Activity calls are given as the source filed them. Calls come from the whole dose curve; as a rule, active = well fitted cell-killing curve with a large enough effect in the repeat runs; inconclusive = weak or mixed curves, or effect the other way; inactive = no such curve, though single readings can be large or run the other way.
Test: qHTS assay to identify small molecule agonists of the estrogen receptor alpha (ER-alpha) signaling pathway in the presence of an antagonist - cell viability counter screen (AID 1259386);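 note: cells exposed to compounds for 22 h at 37 °C before the viability read; nearly all actives have a fitted effect of over 30% in size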
Conditions: VM7Luc4E2 viability, CellTiter-Fluor fluorescence, 22 h; series mostly up to 92.4 µM; activity change, negative = cytotoxicity: at the top concentration
Description: National Center for Advancing Translational Sciences [NCATS]
NIH Chemical Genomics Center [NCGC]
U.S. Environmental Protection Agency [EPA]
National Institutes of Environmental Health Sciences [NIEHS]
National Toxicology Program [NTP]
U.S. Food and Drug Administration [FDA]
Estrogen receptor (ER), a member of nuclear hormone receptor plays an important role in development, metabolic homeostasis and reproduction. Two subtypes of ER, ER-alpha and ER-beta, have similar expression patterns with some uniqueness in both types. Endocrine disrupting chemicals (EDCs) and their interactions with steroid hormone receptors like ER causes disruption of normal endocrine function. Therefore, it is important to understand the effect of environmental chemicals in ER signaling pathway. For identifying ER agonists, VM7Luc4E2 cell line has been used in the current assay.
VM7Luc4E2 cell line (provided by Denison MS, University of California) endogenously expresses full-length ER-alpha and is stably transfected with a plasmid containing four estrogen responsive elements (ERE) upstream of a luciferase reporter gene. This current screening for measuring luciferase reporter gene activity using VM7Luc4E2 cells against Tox21 10K library collection is a confirmation study on agonist mode screening in presence of ER-antagonist (ICI-182,780) at 10.0nM final concentration. The cytotoxicity of the compounds was tested in parallel by measuring the cell viability using CellTiter-Fluor assay system (Promega, Madison, WI) in the same wells.
Tox21 Assay Protocol Summary:
VM7Luc4E2 cells were cultured in phenol red free assay medium containing 10% charcoal stripped FBS for 5 days prior to the assay. The cells were dispensed at 4,000 cells in 4uL of assay medium per well into white wall/solid-bottom 1536-well plates (Corning Life Sciences, Corning, NY) using a Multidrop Combi (Thermo Fisher Scientific Inc., Waltham, MA) dispenser. After the assay plates were incubated at 37C and 5% CO2 for 24hr, 1uL of 10.0nM (final concentration) ICI-182,780 or assay buffer was added using two separate tips of Flying Reagent Dispenser (FRD, Aurora Discovery, San Diego, CA). Then 23nL of compounds dissolved in DMSO at 15 concentrations and positive controls or DMSO only was transferred to the assay plates by a Pintool station (Wako, San Diego, CA). The assay plates were incubated at 37C and 5% CO2 for 22hr. After 21hr incubation at 37C, 1uL/well CellTiter-Fluor reagent (Promega Corporation, Madison, WI) was added to each well using FRD and after 1hr incubation at 37C and 5% CO2, the fluorescence signal was measured on ViewLux plate reader (PerkinElmer, Shelton, CT).
% is set by controls: 0 for no effect and ±100 for the full control effect; potency is the fitted concentration of half-maximal effect.

Compound | activity change, negative = cytotoxicity | Potency
CCOC(=O)C(=O)CCc1ccccc1 | 2.53% [at 42.5 µM] (inactive) | –
CCCCCCCCCCCCCCOS(=O)(=O)O | -6.39% (inactive) | –
O=C1[C@H]2CCCC[C@H]2C(=O)N1CCCCN1CCN(c2nsc3ccccc23)CC1 | – | 29.8 µM (active)
CC(COCCO)OCCO (stereo not given) | 3.82% (inactive) | –
CCCOC(C(=O)OC1CCN(C)CC1)(c1ccccc1)c1ccccc1 | -12.5% [at 42.5 µM] (inactive) | –
CC(C)Cc1ccc(C(C)C(=O)OCc2ccccn2)cc1 (stereo not given) | 0.27% [at 42.5 µM] (inactive) | –
CCCCCCCCCCCc1ccccc1 | 1.14% (inactive) | –
Cc1[nH]c(C)c(Cl)c(=O)c1Cl | -1.35% [at 19 µM] (inactive) | –
COc1ccc(-c2nc3ccc(C4=NNC(=O)CC4C)cc3[nH]2)cc1 (stereo not given) | -6.03% [at 42.5 µM] (inactive) | –
CCCCCCCCCCCC(=O)OC[C@@H](O)[C@H]1OC[C@H](OCCO)[C@H]1OCCO | -2.22% (inactive) | –
O=C(O)c1ccc(S(=O)(=O)O)cc1C(=O)O | -6.32% (inactive) | –
CCC(C)(C)CC | -1.94% (inactive) | –
OC[C@H]1O[C@@H](OCCc2ccc(O)cc2)[C@H](O)[C@@H](O)[C@@H]1O | 3.16% [at 42.5 µM] (inactive) | –
Nc1c(CC(=O)O)cccc1C(=O)c1ccc(Br)cc1 | -7.47% [at 42.5 µM] (inactive) | –
O=C(O)C1(C(=O)Nc2ccc(Cl)cc2Cl)CC1 | -1.56% (inactive) | –
NC(=O)C(c1ccccc1)(c1ccccc1)[C@@H]1CCN(CCc2ccc3c(c2)CCO3)C1 | -3.9% [at 42.5 µM] (inactive) | –
c1ccc(CNCCNCc2ccccc2)cc1 | -6% [at 42.5 µM] (inactive) | –
CC(C)=CCC/C(C)=C/CC/C(C)=C/CO | -6.3% (inactive) | –
CC(C)(C)Cl | 0.573% (inactive) | –
C[N+]1(C)CCC(OC(=O)C(O)(c2ccccc2)C2CCCC2)C1 (stereo not given) | 5.03% [at 42.5 µM] (inactive) | –

Compound | activity change, negative = cytotoxicity | Potency
C=CC(=O)OCCOCCOCCOCCOC(=O)C=C | – | 54.8 µM (active) and 68 µM (active)
COC(=O)c1ccc(I)cc1S(=O)(=O)NC(=O)Nc1nc(C)nc(OC)n1 | 4.07% (inactive) | –
O=[N+]([O-])c1ccc2[nH]ncc2c1 | 7.52% (inactive) | –
Nc1cccc([N+](=O)[O-])c1 | -0.539% (inactive) | –
C/C(=C(\CCOP(=O)(O)O)SC(=O)c1ccccc1)N(C=O)Cc1cnc(C)nc1N | 1.33% [at 8.39 µM] (inactive) | –
CN1C[C@H]2c3ccccc3Oc3ccc(Cl)cc3[C@@H]2C1 | 1.33% [at 42.5 µM] (inactive) | –
CCCCC | 0.506% (inactive) | –
Brc1c2ccccc2cc2ccccc12 | 0.964% (inactive) | –
CC(C)(C)OCC1CO1 (stereo not given) | -7.61% (inactive) | –
COc1ccc(S(=O)(=O)N2C(=O)[C@@](c3ccccc3OC)(N3C[C@H](O)C[C@H]3C(=O)N(C)C)c3cc(Cl)ccc32)c(OC)c1 | – | 27.3 µM (active)
C[N+]1(CC2COC(c3ccccc3)(C3CCCCC3)O2)CCCCC1 (stereo not given) | 0.365% [at 42.5 µM] (inactive) | –
CCC(C)O (stereo not given) | 0.0418% (inactive) | –
NCC(=O)O | 6.54% [at 19 µM] (inactive) | –
C[N+](C)(C)CCOC(=O)CCC(=O)OCC[N+](C)(C)C | 0.595% [at 42.5 µM] (inactive) | –
CC(=O)[O][Al] | -4.19% (inactive) | –
O=C(NCCO[N+](=O)[O-])c1cccnc1 | 3.06% [at 42.5 µM] (inactive) | –
O=S(=O)(Oc1ccc(Cl)cc1)c1ccccc1 | -6.68% (inactive) | –
Nc1ccccc1S(=O)(=O)c1ccccc1 | -1.91% (inactive) | –
CN(C)CCOC(c1ccccc1)c1ccc(Br)cc1 (stereo not given) | -2.41% [at 42.5 µM] (inactive) | –
O=C(O)c1ccc(-n2nc(-c3ccccc3O)nc2-c2ccccc2O)cc1 | -3.19% [at 42.5 µM] (inactive) | –

Reference: PubChem BioAssay (Tox21)
